From PubChem BioAssay (NCI)
This is part of a sample that, as a whole, favours compounds with a hit. Of some 83,000 tested, about 20% had one in any assay.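 For each line, cells grew in 96-well plates with the test compound present at a single concentration for 48 hours.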 Active and inactive are the calls of the source. Rule for the calls: active = growth percent below 10; inactive = the rest.

How the values were obtained:
Test in all cases: NCI-60 one-dose screen, 48 h (100 = growth as untreated, 0 = no growth, -100 = all killed)
Conditions in all cases: 10 µM unless noted
[1] = system: T-47D breast
[2] = system: BT-549 breast
[3] = system: MDA-MB-435 melanoma
[4] = system: SW-620 colon
[5] = system: MCF7 breast
[6] = system: HCT-116 colon
[7] = system: HCC-2998 colon
[8] = system: KM12 colon

Measured: growth

CC1(C)[C@H](O)CC[C@]2(C)[C@@H]1CC[C@@]13C[C@@H](CC[C@H]12)[C@@](O)(CO)C3
active: [6] -70.1%
inactive: [1] 105% | [2] 90.3% | [3] 107% | [4] 108% | [5] 99.3% | [7] 105% | [8] 116%

CCOC(=O)c1ccc(Nc2ccnc(SCC(=O)c3ccc(C#N)cc3)n2)cc1
inactive: [2] 50.1% | [3] 68.4% | [4] 89.8% | [5] 67% | [6] 71.8% | [7] 103% | [8] 54.5%
active: [1] 9.84%

c1ccc(CCSc2ncnc3nc[nH]c23)cc1
inactive: [1] 74.2% | [2] 117% | [3] 79.5% | [4] 94.1% | [5] 88.3% | [6] 88.1% | [7] 97.1% | [8] 93.6%

COc1ccc(C(=O)c2cc3c(N)c(C(=O)Nc4cccc(Br)c4C)sc3nc2C)cc1
inactive: [1] 54.6% | [2] 33.5% | [4] 23.4% | [5] 17.5% | [7] 18.1% | [8] 11.3%
active: [3] -10.4% | [6] 6.78%

O=C(Nc1nc2ccc(C(=O)N3CCN(c4ccc(Cl)c(Cl)c4)CC3)cc2s1)c1ccc(NCCc2ccccc2)c([N+](=O)[O-])c1
inactive: [1] 84.4% | [2] 108% | [3] 111% | [4] 103% | [5] 96.7% | [6] 95% | [7] 105% | [8] 107%

CC[C@H](CC[C@@H](C)[C@H]1CC[C@H]2[C@@H]3CC=C4C[C@@H](OCCc5nn[nH]n5)CC[C@]4(C)[C@H]3CC[C@]12C)C(C)C
inactive: [1] 90.2% | [2] 116% | [3] 112% | [4] 121% | [5] 101% | [6] 95.1% | [7] 109% | [8] 100%

COc1cc2nc(-c3ccc(C#N)cc3)[nH]c(=O)c2cc1OC
inactive: [1] 112% | [2] 293% | [3] 103% | [4] 110% | [5] 100% | [6] 94.3% | [7] 83.1% | [8] 111%

COc1ccc2nc(N=Nc3c(O)ccc4ccccc34)sc2c1
inactive: [1] 27.3% | [2] 53.3% | [3] 45.1% | [4] 35.8% | [5] 13.9% | [6] 26.6% | [7] 45.9% | [8] 32.3%

Cc1ccccc1-c1cc(Cc2ccc(F)cc2)c(=O)[nH]n1
inactive: [1] 99% | [2] 106% | [3] 119% | [4] 102% | [5] 97.9% | [6] 78.4% | [7] 119% | [8] 123%

COc1ccc(C(O)c2cc3c(N)c(C(=O)Nc4cccc(Br)c4C)sc3nc2C)cc1 (configuration not stated)
inactive: [1] 51.8% | [2] 42.3% | [4] 25.9% | [5] 22.1% | [6] 13.2% | [7] 16.2% | [8] 11.1%
active: [3] 8.91%

Cc1[nH]c(C(=O)Nc2ccccc2OCc2cccc(C(=O)NCCN)c2)c(Cl)c1Cl
inactive: [1] 46.5% | [2] 97.2% | [3] 69.1% | [5] 14.7% | [7] 84.4% | [8] 64.1%
active: [4] 3.75% | [6] 7.52%

CCN(CC)CCOC(COc1cc(C)cc(C)c1)COc1cc(C)cc(C)c1
inactive: [1] 18.8% | [2] 50.9% | [3] 19.5% | [4] 24.1% | [5] 17.5% | [7] 16.8% | [8] 31.7%
active: [6] 7.06%

CCCCCCC/C=C/[C@H]1O[C@]2(O)C(=O)C=C3C[C@@H](O[C@@H]4O[C@H](CO)[C@@H](O)C(O)[C@@H]4O)C[C@@H]3[C@H]2C=C1C (some centres not stated)
inactive: [7] 32.8% | [8] 15.5%
active: [1] -9.2% | [2] -18.6% | [3] -19.9% | [4] -28.5% | [5] 8.66% | [6] -45.9%

O=C(NCCN1CCOCC1)OCc1nc2nc(Cl)nc(N3CCOCC3)c2[nH]1
inactive: [1] 63.2% | [2] 13.1% | [4] 23.9% | [5] 20.2% | [7] 77.8%
active: [3] -28.9% | [6] 8.45% | [8] 3.29%

S=c1[nH]cccc1-c1nnc2n1Nc1nc3ccc(Cl)cc3cc1CS2
inactive: [1] 89.5% | [2] 96.3% | [3] 103% | [4] 98.8% | [5] 86.5% | [6] 86.6% | [7] 106% | [8] 104%

O=C(N=Nc1c(O)[nH]c2ccc(F)cc12)c1cc2ccccc2[nH]1
inactive: [1] 88.2% | [2] 90.2% | [3] 99.6% | [4] 105% | [5] 90.1% | [6] 93.5% | [7] 100% | [8] 102%

CC[N+](CC)(CCCC(C)[N+]1(Cc2ccccc2)C(C)=CC=C1C)Cc1ccccc1 (configuration not stated)
inactive: [1] 77.7% | [2] 82.9% | [3] 82.8% | [4] 89% | [5] 81% | [6] 47.6% | [7] 80.8% | [8] 81.7%

O=C1/C(=C\c2cn(Cc3ccccc3)c3ccc(Br)cc23)c2ccccc2N1c1c(Cl)cccc1Cl
inactive: [1] 94.5% | [2] 106% | [3] 105% | [4] 108% | [5] 96.7% | [6] 94.7% | [7] 106% | [8] 104%

O=C(Nc1nc(-c2ccc(Br)cc2)cs1)c1cc(-c2ccc(Br)cc2)nc2ccc(Cl)cc12
inactive: [1] 56.9% | [2] 100% | [3] 104% | [4] 85.7% | [5] 68.5% | [6] 61.3% | [7] 92.8% | [8] 83.3%

CN1CCN(c2ccc3nc(-c4cc(C(C)(C)C)c(O)c(C(C)(C)C)c4)[nH]c3c2)CC1
active: [3] 0.049%
inactive: [1] 63.2% | [2] 98.2% | [4] 14.7% | [5] 35.6% | [6] 23.3% | [7] 25.2% | [8] 16.9%

COc1cccc(CNCCN2C(=O)c3ccc4c5c(ccc(c35)C2=O)C(=O)N(CCNCc2cccc(OC)c2)C4=O)c1
active: [4] -33% | [5] 9.83% | [6] -41.6%
inactive: [1] 97.4% | [2] 96.1% | [3] 118% | [7] 97.8% | [8] 82.4%

COc1ccc(C(=O)c2cc3c(N)c(C(=O)Nc4ccc(Cl)cc4)sc3nc2C)cc1
inactive: [1] 66.4% | [2] 79.5% | [3] 57.2% | [4] 64.3% | [5] 61.8% | [6] 54.6% | [7] 91.6% | [8] 70.2%

C(=N\Nc1ncc(-c2cc3cc4c(cc3o2)OCO4)s1)/c1c[nH]c2ccccc12
active: [1] -3.93% | [2] -56.9% | [3] -31.6% | [4] -33.9% | [5] -0.831% | [6] -1.24% | [7] -3.45% | [8] -29.8%

O=C(N/N=C/c1ccc(F)cc1)c1ccccc1Nc1cccc(C(F)(F)F)c1
inactive: [1] 88.2% | [2] 105% | [3] 100% | [4] 96% | [5] 106% | [6] 111% | [7] 107% | [8] 91.4%

CCOC(=O)c1c(C)nc2c(c1N)C(=O)C(=O)N2Cc1ccc(C(F)(F)F)cc1
inactive: [1] 44% | [2] 53.4% | [4] 35.6% | [5] 11.7% | [6] 27.2% | [7] 98.1% | [8] 27.8%
active: [3] 6.09%

CN1CCN(C(=O)OCc2nc3c(N4CCOCC4)nc(-c4ccccc4)nc3n2C)CC1
active: [1] -40.7% | [2] -71.1% | [3] -84.1% | [4] -46.4% | [5] -64.3% | [6] -71.6% | [7] -75.4% | [8] -61.6%

COc1ccc(C(=O)/C=C/c2cn(Cc3ccc(Cl)cc3)c3ccccc23)cc1
inactive: [1] 48.2% | [2] 86.9% | [4] 28% | [5] 52.6% | [7] 59.7% | [8] 32.2%
active: [3] -20.5% | [6] -77.5%

O=S(=O)(NCCCNc1nccc(-c2c(-c3ccc(F)c(O)c3)nc3sccn23)n1)c1ccc(F)cc1
active: [1] -1.88% | [3] -11.7% | [5] 4.13% | [6] 0.843% | [7] 4.68%
inactive: [2] 26.7% | [4] 11.8% | [8] 10.4%

CCOC(=O)c1c(O)cc(-c2ccccc2)cc1-c1sc(N(C)Cc2ccccc2)nc1Cl
inactive: [1] 93.5% | [2] 42.7% | [3] 101% | [4] 96.5% | [5] 94% | [7] 103% | [8] 104%
active: [6] -85.6%
